# Screens as filed in PubChem.
# An excerpt weighted towards active compounds, which were near 9.6% of everything screened.
# HCT116 PTEN-null: PTEN-deleted cell growth suppression; HCT116 PTEN-null viability, CellTiter-Glo, 60 h; active compounds read low; viability, % at 10 µM; 140,000 tested, 1.2% active; AID 827;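 active means viability at or below a set limit, 4 SD under the median of all tested compounds, cut at about 3.7% in these data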;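 further: PTEN knockout HCT116 line with beta catenin targeted HCT116 as companion control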
# bCat KO growth: beta-catenin-lacking colon tumor cell growth suppression | viability, % at 10 µM | 140,000 tested, 1.5% active | HCT116 beta-catenin knockout viability, CellTiter-Glo, 60 h; active compounds read low | AID 818;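 active means viability at or under a set limit, the compound median less 4 SD, cut at about 6% in these data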;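 further: 0% = Hyamine 1622 control at 20 µM and 100% = untreated cell control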
# L major viab: reduces viability of Leishmania major promastigotes; inhibition, % at 10 µM; 200,000 tested, 9% active; resazurin fluorescence viability; in the data active means inhibition above about 50%;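 further: promastigotes grown with compound for 44 hours at 28 °C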
# INS promoter inh: TRM-6 insulin promoter activity inhibition | TRM-6 cells (human fetal islet line), insulin promoter-eGFP reporter, imaging; reporter expression induced with tamoxifen | inhibition, % at 2 µM | 130,000 tested, 0.9% active | AID 1273;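 active means inhibition above the mean plus 3 SD, with well images judged a real hit on visual review, cut at about 60% in these data, passing the limit was not always enough; inconclusive means inhibition over the cutoff but images rejected on review; inactive means inhibition not above the cutoff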
# Insulin prom up: MIN6 insulin promoter up-regulation; AID 1625; 190,000 tested, 0.3% active; MIN6 insulin promoter-GFP reporter, high-content imaging; active compounds read high; z-score at 5 µM;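 active means z-score above 3 at 5 µM with at least 500 cells counted in the well; inconclusive means wells under 500 cells, flagged as cytotoxic or low count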
# Autophagy mod: modulators of autophagy; MEF GFP-LC3 puncta imaging; test concentration mostly 10 µM; calls only at 10 µM (by protocol); 190,000 tested, 0.98% active;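 active means percentage of spot-positive cells more than 3 SD above its plate mean, without a fluorescence outlier flag or 80% toxicity; inconclusive means no clear call, values can overlap the other calls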;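 further: spot-positive cell cutoff set from DMSO-treated cells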
# Starred values were filed as active, the others as inactive; i = inactive; ? = inconclusive; . = no result given; + = active, no number.
SMILES,HCT116 PTEN-null,bCat KO growth,L major viab,INS promoter inh,Insulin prom up,Autophagy mod
O=C(CN1CCC(Cc2ccccc2)CC1)N1CCc2ccccc2C1,.,.,79*,.,-0.34,i
COc1ccc(C2C(C#N)=C(C)NC3=C2C(=O)CC(C)(C)C3)cc1 (centres undefined),98,100,1,60,-0.8,i
Cc1cc(C(=O)N/N=C2\CC(=O)c3ccccc32)c(C)n1-c1ccccc1,.,.,98*,35,0.16,i
CCOc1ccc(C(C)(C)C)cc1S(=O)(=O)N1CC(C)OC(C)C1 (centres undefined),90,92,64*,-41,-0.68,i
CCN(CC)S(=O)(=O)c1ccc(NC(=O)Nc2cccc(C(F)(F)F)c2)cc1,1.8*,1.4*,2,14,-0.28,i
C[C@@H]1CN(C2CCN(Cc3nc(CC4CC4)no3)CC2)C[C@H](C)O1,.,.,86*,-43,-0.75,i
Cc1ccc(C2=NC3(CCCC3)N=C2SCC(=O)Nc2ccc3c(c2)OCCO3)cc1,61,60,73*,38,0.9,i
O=C(CN1CCCC1)Nc1ccc(Oc2ccc(NC(=O)CN3CCCC3)cc2)cc1,41,38,79*,-7,1.1,i
Cc1ccc(Sc2ncccc2C(=O)O)cc1C,101,95,59*,-19,0.24,i
COCCCn1c2nc3ccccc3nc2c2c(=O)n(-c3ccccc3OC)cnc21,90,90,19,31,-0.99,i
COc1ccc(NC(=O)c2ccccc2C)c(OC)c1,101,90,-2,-25,0.56,i
Cn1c(-c2ccc3c(c2)OCO3)cnc1NCc1ccccc1Cl,.,.,96*,15,-0.71,i
N#CC(C(=O)OC1CCCCC1)c1nc2ccccc2nc1N1CCOCC1 (centres undefined),87,85,29,-38,0.59,i
O=C1NN=C(c2ccc(Cl)cc2)CC1c1cccc(Br)c1 (centres undefined),.,.,9,.,-0.17,i
Cn1c(-c2ccc3c(c2)OCO3)cnc1NC(=O)CCC(=O)NCCc1ccccc1,86,87,-1,.,-0.16,i
O=C(Nc1nc(-c2ccccn2)cs1)c1ncc(Cl)c(Cl)c1Cl,8,10,101*,34,-0.29,i
Cc1cc(C)cc(N/C(N)=N/c2nc(C)cc(C)n2)c1,27,29,85*,-38,-2.3,i
CCCCOP(=O)(OCCCC)C(O)c1ccc(N(C)C)cc1 (centres undefined),.,.,.,.,-0.17,.
Cc1ccc(-c2onc3ccc(C4(C)OCCO4)cc23)cc1,102,95,2,.,0.34,i
CC1(C(=O)N2CC3(CC(c4ccccc4)=NO3)C[C@H]2C(=O)NCC(N)=O)CC1 (some centres undefined),93,90,-6,.,-0.66,i
Cc1ccccc1NC(=O)N1CCCC(c2nc(-c3ccc(F)cc3)no2)C1 (centres undefined),90,95,2,.,-1.5,i
O=C(CSc1nnc(-c2ccc(F)cc2)c2ccccc12)Nc1ccccc1Cl,69,67,16,.,-0.6,i
CC1N=C(N)C(c2nc3ccccc3n2C)=C1O (centres undefined),.,.,0,.,0.34,i
Cc1ccccc1C(=O)Nc1cccc(NC(=O)c2ccc(-c3ccc(Br)cc3)o2)c1,5,3.7*,15,.,-1.6,i
COc1ccc(-n2c(COc3ccc4ccccc4c3)nnc2SCC(=O)NCc2ccco2)cc1,95,94,21,.,0.45,i
SMILES,HCT116 PTEN-null,bCat KO growth,L major viab,INS promoter inh,Insulin prom up,Autophagy mod
CCN(CCO)Cc1csc2ccccc12,88,93,18,-3,0.07,i
CCOC(=O)c1ccc2ncc(C(=O)OCC)c(NCCCN3CCOCC3)c2c1,85,87,60*,.,-2.5,i
COc1cccc(N(C(=O)Cn2nnc(-c3ccc(C)cc3)n2)C(C(=O)NC(C)(C)C)c2c[nH]c3ccccc23)c1 (centres undefined),76,74,20,-30,.,i
C=CCN1C(=O)/C(=C\c2cc(Br)c(OCc3ccccn3)c(OC)c2)SC1=S,.,.,8,.,-0.16,i
N#C/C(C(N)=O)=C1/SC=C(c2ccccc2)N1c1ccccc1,.,.,.,.,0.15,.
O=c1[nH]c2cc3c(cc2cc1CN(Cc1ccccc1)Cc1nnnn1Cc1ccco1)OCCO3,66,81,-4,.,-0.93,i
CC(C)(C)C(=O)/C=C/Nc1ccccc1O,81,79,98*,-69,.,i
CCOCCCNCc1cccc(OCc2ccc(F)cc2)c1,91,89,99*,-54,-0.39,i
CN(C)S(=O)(=O)n1cnc2ccccc21,106,104,-3,22,-0.19,i
CCOc1ccc(/C=N/Nc2cc(=O)n(C)c(=O)n2C)cc1,94,100,71*,48,-0.46,i
